Bioassay records deposited in PubChem by National Center for Advancing Translational Sciences (NCATS).
Tb PFK block: inhibitors of T. brucei phosphofructokinase; O15648; T. brucei PFK, ADP-Glo luminescence; Potency, µM (top dose mostly 57.5 µM), inactives show at the highest dose activity, negative = inhibition, hits mostly inhibitors; 330,000 tested, 0.17% active; AID 485367;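 note: 0% = uninhibited 1x PFK enzyme wells and -100% = no-enzyme wells; nearly all actives have a fitted effect of over 60% in size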
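Activity is normalized to no-enzyme wells (full inhibition) and 1.25 nM enzyme wells (no inhibition). Reaction: 0.5 mM F6P, 0.1 mM ATP, 45 min RT, ADP-Glo luminescence; concentration-response curves fitted and classed by quality.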
PLK1 PBD inh: inhibitors of human PLK1 polo-box domain binding; P53350; Potency, µM, for inactives: max response, negative = inhibition, actives largely listed as inhibitors; 360,000 tested, 2.8% active; Plk1 PBD binding of FITC phosphopeptide, fluorescence polarization; note: series mostly up to about 57 µM; % is set by controls: 0 for no effect and ±100 for the full control effect; nearly all actives have a fitted effect of over 65% in size
VDR inh: inhibitors of human vitamin D receptor | P11473 | VDR-SRC2-3 peptide fluorescence polarization, 2 h | Potency, µM, without a hit: max response, negative = inhibition, usual class: inhibitors | 400,000 tested, 0.93% active | AID 504847; note: % is set by controls: 0 for no effect and ±100 for the full control effect
Target sequence (P11473 whole entry, looked up): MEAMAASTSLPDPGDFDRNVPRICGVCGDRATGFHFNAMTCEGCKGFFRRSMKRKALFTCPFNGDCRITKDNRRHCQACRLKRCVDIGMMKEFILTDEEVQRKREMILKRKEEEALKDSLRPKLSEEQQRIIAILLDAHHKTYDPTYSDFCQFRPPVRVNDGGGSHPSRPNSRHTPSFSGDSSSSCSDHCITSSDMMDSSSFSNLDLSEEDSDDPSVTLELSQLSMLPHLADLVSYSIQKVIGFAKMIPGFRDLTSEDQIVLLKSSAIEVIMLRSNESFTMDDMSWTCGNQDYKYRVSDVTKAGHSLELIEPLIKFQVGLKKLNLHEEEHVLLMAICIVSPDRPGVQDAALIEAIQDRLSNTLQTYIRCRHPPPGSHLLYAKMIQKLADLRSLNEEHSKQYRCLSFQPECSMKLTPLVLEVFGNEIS
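After 23 nl compound addition and a short centrifugation, plates sat for 2 hours at ambient temperature; polarization of fluorescence then indicated loss of VDR binding to peptide SRC2-3.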
BRCA1 expr up: increases BRCA1 expression; MCF7-BRCA1-FFLuc reporter, luminescence, 48 h; response scale: scaled: vehicle 0%, 10 µM genistein 100%; Potency, µM (doses to about 46.1 µM), inactives show at the highest dose activation, usual class: activators; 380,000 tested, 1.1% active; note: nearly all actives have a fitted effect of over 80% in size
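Reporter cells (MCF7, BRCA1 promoter-firefly luciferase) received library compounds across a concentration series for 48 h. End-point luminescence was measured and concentration-effect curves derived after normalization.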
* hit, by the source's call; u = inconclusive; x = not tested or not shown; ! = not active in a repeat. An excerpt weighted towards active compounds, which were near 3.9% of everything screened. Calls come from the whole dose curve; as a rule, active = well fitted curve in the direction sought with a large enough effect; inconclusive = small, poorly fitted or top-dose-only effect, or another doubt; inactive = no such curve, though single readings can be large; an effect the other way counts as inactive or inconclusive. Potency is the fitted concentration of half-maximal effect.

SMILES	Tb PFK block	PLK1 PBD inh	VDR inh	BRCA1 expr up
Cc1cccc(C(=O)NCC(=O)OCc2cc(=O)n3nc(CC(C)C)sc3n2)c1	x	x	6%	3%
Cc1ccc(NC(=O)c2sc3nc(N4CCOCC4)c4c(c3c2N)CCCC4)cc1	x	u	x	27%
COc1ccc(NC(=O)c2cc3ccccc3cc2O)cc1	-5%	30µM*	45µM*	-84%
COC(=O)c1ccccc1OCCCOc1ccc(C)cc1OC	1%	x	x	x
Nc1ccc(-c2nc3ncccc3o2)c(O)c1	7%	1%	8%	5µM*
COc1ccccc1NC(=O)CSc1ncc(CO)n1Cc1ccc(F)cc1	1%	9.5µM*	u	-13%
Cc1cc(=O)n2[nH]c(C)c(-c3ccccc3)c2n1	-4%	-3%	-4%	-17%
C/C(=C\C(=O)c1ccccc1)Nc1ccc2c(c1)OCO2	-5%	0%	6%	7.9µM*
Cc1csc(NC(=O)c2ccc3nc[nH]c3c2)n1	-17%	-5%	2%	u
CC1(C)Cc2c(sc3ncn4c(=S)[nH]nc4c23)CO1	-7%	30µM*	u	-1%
OCc1cn(Cc2ccc(O)c3ncccc23)cn1	-2%	x	x	x
COc1ccc(C(=O)C[n+]2cn(C(F)F)c3ccccc32)c(F)c1	-5%	13µM*	u	0%
CC1CCN(C(=O)C(C)NCc2ccc(F)cc2)CC1 (centres undefined)	-6%	17µM*	u	-3%
Cc1ccc(-n2nc3cc(C)c(N)cc3n2)cc1	-5%	-16%	u	-8%
Cc1ccc(S(=O)(=O)N2C[C@@H]3[C@H]4CC[C@H](C4)[C@@H]3[C@@H](C)[C@H]2c2ccco2)cc1	u	-6%	-9%	-28%
O=c1c(-c2ccc(O)cc2)coc2c(C3OC(CO)C(O)C(O)C3O)c(O)ccc12 (centres undefined)	x	x	7%	x
N#C/C(=C(/O)CCl)c1nc2c(s1)CCc1ccccc1-2	-14%	7.5µM*	u	-83%
O=C(c1ccccc1)c1coc2ccc(O)c(CN3CCOCC3)c12	1%	21µM*	-11%	-2%
Cc1cccc(C(=O)NNC(=O)c2ccc(NS(=O)(=O)c3cccs3)cc2)c1C	1%	-4%	2%	-6%
CCC(C)n1c(SCC(=O)N(CC)c2c(N)n(Cc3ccccc3)c(=O)[nH]c2=O)nc2ccccc2c1=O (centres undefined)	x	-3%	3%	-4%
CCOc1ccc(C(O)(c2ccccc2)C(CN2CCCC2)c2ccccc2)cc1 (centres undefined)	2%	6µM*	u	-18%
c1ccc(Cc2nnc3sc(-c4ccco4)nn23)cc1	-20%	21µM*	u	0%
CCCCOc1c(Br)cc(/C=N/O)cc1OCC	10%	0%	-3%	1%
Cc1ccc(Cl)cc1N1CCN(C(=O)c2cc3c(-c4ccccc4F)nn(C)c3s2)CC1	x	x	-5%	x
O=C(CNC(=O)c1ccccc1)Sc1ccccc1	x	4.7µM*	45µM*	0%
SMILES	Tb PFK block	PLK1 PBD inh	VDR inh	BRCA1 expr up
COc1cc2c(cc1OC)-c1n[nH]c(=S)n1C(C)(C)C2	-10%	u	-4%	0%
CC(=O)c1cccc(N2Cc3ccccc3C2=NC(=O)CCl)c1	-4%	13µM*	-30%	29%
Clc1ccc(OCCn2cnc3ccccc32)cc1	-3%	3µM*	-22%	65%
CC1CCN(c2ccc(-c3cccc(NS(=O)(=O)c4ccc(Cl)s4)c3)nn2)CC1	x	x	10%	x
COc1cc(NC(=O)C/C(C)=N/NC(=O)C(=O)NCCO)c(OC)cc1Cl	-2%	27µM*	-30%	-54%
Cc1cc(C)n2nc(CNC(=O)c3cccc(Cl)c3)nc2n1	x	x	9%	x
COc1ccc(CCNC(=O)Nc2ccc3c(c2)c(=O)n(C)n3CC=C(C)C)cc1OC	x	-2%	x	3%
COc1ccc(CCN2C(=O)CC(Cc3ccc(C)cc3)C2=O)cc1OC (centres undefined)	0%	12µM*	u	-1%
O=C(C#Cc1ccccc1)c1ccco1	-10%	3.4µM*	22µM*	-104%
CC(=O)Nc1ccc(C(=O)Nc2nc(-c3cccnc3)cs2)cc1	8%	13µM*	u	-29%
CSc1ccc(C2CC(=O)Nc3c2c(=O)n(C)c(=O)n3C)cc1 (centres undefined)	-5%	27µM*	u	-28%
COc1ccc(-c2cc(C(F)(F)F)n3nc(C(=O)OC(C)C)cc3n2)cc1	x	x	13%	x
CC(=O)Nc1ccccc1-c1nc2ccccc2n(CC(=O)Nc2cccc(C)c2C)c1=O	x	x	5%	x
O=C(COc1cccc(Br)c1)N/N=C1\CCCc2ccccc21	-5%	-12%	-5%	0%
O=C(O)c1cnnc2ccccc12	x	-8%	-4%	-18%
CSc1ccccc1OCc1cc(C(=O)N2CCN(c3ccccc3)CC2C)no1 (centres undefined)	1%	0%	-14%	13µM*
CCC(=O)N1c2ccccc2CC1C(=O)NCc1ccc(OC(C)C)cc1 (centres undefined)	x	x	12%	x
CN(C)c1ccc(N=Nc2ccc(/C=C/c3ccnc4ccccc34)cc2)cc1	x	x	x	46%
CC1(C)CC(=O)C(C=NCCCN2CCOCC2)=C(O)C1	-4%	30µM*	-17%	6%
CCOc1ccc(C(=O)Nc2ccc(-c3nc4ccccc4[nH]3)cc2)cc1[N+](=O)[O-]	-1%	4%	-4%	3.2µM*!
CCCN(CC1CCCO1)C(=O)CCc1nnc(CCc2ccc(OC)cc2)o1 (centres undefined)	-9%	13µM*	u	0%
Cc1ccccc1NC(=O)CSc1n[nH]c(-c2ccco2)n1	-3%	-4%	-23%	1%
CCn1nnnc1NC(=O)c1cc(OC)c(OC)c(OC)c1	0%	27µM*	u	-16%
CCc1nnc(NC(=O)CSc2ccc(-c3ccc(C)cc3)nn2)s1	0%	-15%	-13%	11µM*
COc1ccc(NS(=O)(=O)c2cccc(C(=O)NNC(=O)c3ccccc3OC)c2)cc1	3%	-2%	-1%	-49%
SMILES	Tb PFK block	PLK1 PBD inh	VDR inh	BRCA1 expr up
C/C(=N\OCC(=O)NCC(F)(F)F)c1cc2ccccc2o1	2%	-3%	-8%	13µM*
CCc1cc(C(=O)Cc2cnn(-c3ccccc3)c2)c(O)cc1O	4%	-7%	7%	-18%
C/C(=N\NC(=O)C1CC1)c1ccc(C)c(C)c1	-4%	-7%	8%	10µM*
Cc1ccc(C(=O)NNC(=O)C2CCN(S(=O)(=O)c3ccc(C)cc3)CC2)cc1	1%	-1%	29%	-23%
O=C(Nc1cccc(C(=O)O)c1)Nc1ccccc1Cl	-3%	-1%	4%	-68%
C=C1Cc2c(Cl)cc3[nH]c4c5c3c2[C@@]2(O)[C@@H]1C[C@@H]2C(C)(C)O[C@H]5[C@@H]1CC[C@@]2(O)[C@@]35O[C@@H]3[C@@H](O)[C@@H](C(=O)O)O[C@H]5CC[C@]2(C)[C@@]41C	x	x	-11%	x
O=C(C1CC(=O)N(c2ccc(F)cc2)C1)N1CCCCC1 (centres undefined)	-21%	-11%	-15%	-2%
O=C(Cn1cnc2c(OCc3ccccc3)ncnc21)NCc1ccccc1	-10%	24µM*	u	-40%
O=C(NCc1ccccn1)Nc1ccc(Cl)cc1Cl	-9%	-4%	3%	7.9µM*
C=CCNC(=O)c1cc(Cl)cc(Cl)c1	-3%	30µM*	u	-3%
COc1ccc(NC(=O)C2CCN(C(=O)c3sc4nc[nH]c(=O)c4c3C)CC2)c(OC)c1	x	x	0%	x
